Experimental findings from the supplement of paper PMC10933113 are described below.

Structures can show the parent of a compound that is named as a salt. ± gives the uncertainty stated by the source.

The subject of this experiment is THP-1. In words: CD54 surface expression induction over DMSO control (% over DMSO); higher = stronger dendritic cell activation. The settings on record: exposure time: 24 h. The method, then:
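hCLAT-like CD54 and CD86 surface expression on THP1 cells after 24 h exposure at a single concentration (highest non-cytotoxic concentration, or 100-200 µM if not cytotoxic). Flow cytometry (iQue) was run on 5,000 live cells.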
As for `c1cc(OCC2CO2)cc(OCC2CO2)c1` (centres undefined) [Diglycidyl resorcinol ether (DGRE)] (10 µM), the “CD54 surface expression induction” value is -3.16 ± 4.6.
For `Nc1ccc(Cl)cc1N` [4-Chloro-1,2-diaminobenzene*] (200 µM), the “CD54 surface expression induction” value came to 233 ± 36.
To `Nc1ccc(-c2ccccc2)cc1` [4-Biphenylamine hydrochloride] (100 µM) belongs -0.07 ± 4.1.
For `Nc1ccc2ccccc2c1` [2-Naphthylamine] (100 µM), the “CD54 surface expression induction” value turned out to be 10.3 ± 0.75.
With `O=C(CCl)CCl` [1,3-Dichloropropanone] (200 µM), the “CD54 surface expression induction” value was -1.2 ± 0.3.
To `CC(COc1ccc(Oc2ccccc2)cc1)Oc1ccccn1` (centres undefined) [Pyriproxyfen] (200 µM) belongs -4.39 ± 4.3; to `NNC(N)=S` [Thiosemicarbazide] (10 µM), -1.62 ± 1.6.
For the molecule `ClC1=C(Cl)C(Cl)(Cl)C(Cl)=C1Cl` [Hexachlorocyclopentadiene] (200 µM), the “CD54 surface expression induction” value is 47.8 ± 5.2.
Take `c1cc(OCC2CO2)ccc1Cc1ccc(OCC2CO2)cc1` (centres undefined) [Bis[4-(glycidyloxy)phenyl]methane] (100 µM): the “CD54 surface expression induction” value is 6.35 ± 4.5.
With `COP(=S)(OC)Oc1ccc(SC)c(C)c1` [Fenthion] (100 µM) the figure was -7.55 ± 5.7.
`CN1C[C@H](C(=O)N[C@]2(C)O[C@@]3(O)[C@@H]4CCCN4C(=O)[C@H](Cc4ccccc4)N3C2=O)C=C2c3cccc4[nH]cc(c34)C[C@H]21` [Ergotamine D-tartrate*] (79 µM): the “CD54 surface expression induction” value turned out to be 228 ± 28.
With `CCCCNC(=O)OCC#CI` [Carbamic acid, butyl-, 3-iodo-2-propynyl ester] (10 µM) the figure was -5.33 ± 4.1.
With `CCc1cccc(CC)c1N(COC)C(=O)CCl` [Alachlor] (100 µM) the figure was 26.5 ± 9.3; with `O=C1C(Cl)=C(Cl)C(=O)C(Cl)=C1Cl` [Chloranil] (100 µM), 17.4 ± 13; with `CC(C)(C)C(=O)CCl` [1-Chloro-3,3-dimethyl-butan-2-one] (200 µM), -19.8 ± 13.
With `O=C(O)c1ccc(=O)[nH]c1` [6-Hydroxynicotinic acid] (100 µM) the figure was -3.56 ± 0.01; with `CCCCOCN(C(=O)CCl)c1c(CC)cccc1CC` [Butachlor] (10 µM), -3.73 ± 3.2; with `O=C(CCl)c1ccccc1` [2-Chloroacetophenone] (100 µM), 24.1 ± 11.
Turning to `CCC(C)(c1ccc(O)cc1)c1ccc(O)cc1` [Bisphenol B] (200 µM), the “CD54 surface expression induction” value came to 3.9 ± 0.67.
With `CCOC(=O)CC(SP(=S)(OC)OC)C(=O)OCC` (centres undefined) [Malathion] (100 µM) the figure was 3.59 ± 5.1; with `OC[P+](CO)(CO)CO` [Tetrakis(hydroxymethyl)phosphonium SO4] (100 µM), 8.38 ± 1.4.
For the molecule `C[C@]12CC[C@H](O)C[C@H]1CC[C@@H]1[C@@H]2C[C@@H](O)[C@]2(C)[C@@H](C3=CC(=O)OC3)CC[C@]12O` [Digoxigenin] (10 µM), the “CD54 surface expression induction” value was 27.6 ± 4.9.
To `NCCc1ccc(O)cc1` [Tyramine] (100 µM) belongs -4.6 ± 1.1; to `CC(C)=CC1C(C(=O)OCc2coc(Cc3ccccc3)c2)C1(C)C` (centres undefined) [Resmethrin] (200 µM), 19.8 ± 10.
With `CCC(C)(NC(=O)c1cc(Cl)c(C)c(Cl)c1)C(=O)CCl` (centres undefined) [Zoxamide] (10 µM) the figure was 10.1 ± 25; with `CCOC(=O)NC(=S)Nc1ccccc1NC(=S)NC(=O)OCC` [Thiophanate] (100 µM), 18.5 ± 4.7; with `Cl/C=C\C[N+]12CN3CN(CN(C3)C1)C2` [Chloroallyl methenamine chloride] (10 µM), 3.14 ± 2.9.
To `c1ccc2sc(SNC3CCCCC3)nc2c1` [N-Cyclohexyl-2-benzothiazolesulfenamide] (100 µM) belongs -15.5 ± 5.8; to `Cc1ccc(N=C=O)cc1N=C=O` [Toluene-2,4-diisocyanate] (100 µM), -17 ± 4.1; to `NNCc1ccccc1` (100 µM), -19.4 ± 21.
On to `CC(C)CC(C)Nc1ccc(Nc2ccccc2)cc1` (centres undefined) [N-(1,3-Dimethylbutyl)-N'-phenyl-p-phenylenediamine] (10 µM), for which the “CD54 surface expression induction” value is 6.74 ± 24.
With `COc1ccc2[nH]cc(CCN(C(C)C)C(C)C)c2c1` [5-Methoxy-N,N-diisopropyltryptamine hydrochloride] (224.7 µM) the figure was -7.18 ± 11; with `ClC1=C(Cl)C2(Cl)C3C(Cl)C(Cl)CC3C1(Cl)C2(Cl)Cl` (centres undefined) [Chlordane] (200 µM), 27.9 ± 0.29.
To `O=C1C=CC(=O)c2ccccc21` (10 µM) belongs 239 ± 45.
With `C=C1C[C@@H]2[C@H](CC[C@]3(C)C(=O)CC[C@@H]23)[C@@]2(C)C=CC(=O)C=C12` [Exemestane] (100 µM) the figure was -0.45 ± 0.02.
For `CCC(C)(CC)c1cc(NC(=O)c2c(OC)cccc2OC)on1` [Isoxaben] (200 µM), the “CD54 surface expression induction” value is -4.09 ± 5.1.
With `[OH-].c1cc[c]([Sn+]([c]2ccccc2)[c]2ccccc2)cc1` [Triphenyltin hydroxide] (10 µM) the figure was 54.7 ± 30; with `CN(C)c1ccc(N)cc1` [N,N-Dimethyl-p-phenylenediamine] (100 µM), 30.8 ± 7.3; with `CCS(=O)(=O)CCSP(=O)(OC)OC` [Demeton-S-methylsulphon] (10 µM), -8.94 ± 5.5.
